The text below walks through data of PubChem BioAssay (NCATS).

Where “and” joins values, the source holds several entries; their conditions need not be identical. Identical values can stand only once. Records with an inconclusive call do not appear. Calls of active or inactive are those of the source. Unless noted, calls follow the shape of the dose curve; as a rule, active = well fitted curve in the direction sought with a large enough effect; inconclusive = small, poorly fitted or top-dose-only effect, or another doubt; inactive = no such curve, though single readings can be large; an effect the other way counts as inactive or inconclusive.

Assay [1] has as its target Arylsulfatase A (Homo sapiens) (UniProt P15289). As to the kind of experiment: qHTS screen for enhancers of Arylsulfatase A (ASA1): LOPAC Validation Assay (AID 720538). Summed up: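 First, ASA-I179S fibroblasts from an MLD patient adhered for 6 hrs. Next, compounds were added for 48h. Then pNCS substrate (0.5mM final) with lysis buffer reacted 14h at room temperature before NaOH stop and fluorescence measurement.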

Assay [2] is described as follows: qHTS for Activators of Parkin Expression: LOPAC Validation Assay (NLuc Reporter) (AID 720572;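 also: 0% = DMSO and 100% = positive control compound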). Summed up:
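Neuronal line stably carrying a FLuc/NLuc coincidence reporter under the Parkin promoter, seeded 24 h, then dosed in 7-point series for 24 h at 37 C. NLuc luminescence read after FLuc; normalized to DMSO and positive control (100%).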
On the technique in general: Quantitative high-throughput screening tests each substance at several concentrations.

Assay [3] is described as follows: qHTS for Activators of Parkin Expression: LOPAC Validation Assay (FLuc Reporter) (AID 720573;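 also: 0% = DMSO and 100% = positive control compounds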). Put shortly: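 A neuronal cell line harbouring FLuc and NLuc reporters behind the Parkin promoter was exposed to compounds for 24 h. Firefly luciferase signal, measured after 10 min with detection reagent, was scaled to DMSO and positive-control wells.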
Assay [4] has as its target T1, Hexokinase-4 (Homo sapiens) + Glucokinase regulatory protein (Homo sapiens) (UniProt P35557+Q14397). As to the kind of experiment: qHTS assay for inhibitors of recombinant human GCK-GKRP interaction: Diaphorase-coupled assay (AID 743205). Put shortly:
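Inhibitors of the GCK–GKRP complex relieve GKRP suppression of GCK, detected through a G6PDH–diaphorase cascade reducing resazurin. Human GST-GCK and FLAG-GKRP are used at 10 nM with 5 mM glucose and 0.4 mM ATP.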

Assay [5] deals with T1, Hexokinase-4 (Homo sapiens) + Glucokinase regulatory protein (Homo sapiens). As to the kind of experiment: qHTS assay for inhibitors of recombinant human GCK-GKRP interaction: ADP-Glo assay (AID 743206).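 Also: plate controls were DMSO plus enzyme for no effect and no enzyme for full effect.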 Put shortly: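 GST-GCK and FLAG-GKRP (15 nM each in the dispensed mix, with 2 uM S6P) react with 0.4 mM ATP and 5 mM glucose (final) in Hepes pH 7.6 for 60 min at room temperature. ADP is measured by ADP-Glo luminescence.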

The target is the same in assay [6]. As to the kind of experiment: qHTS assay for inhibitors of recombinant human GCK-GKRP interaction: HTRF assay (AID 743207).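 Also: 0% = DMSO with GCK present and -100% = DMSO wells lacking GCK.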 Summed up: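 Steps: dispense GCK–GKRP complex (5 nM each, GST- and FLAG-tagged) with 2 uM S6P; pin in compounds; add XL665/Eu-cryptate-labelled antibodies; incubate 60 min at room temperature; read time-resolved FRET at 665 and 615 nm.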

The nature of assay [7]: qHTS Assay for Identifying Gametocytocidal Compounds (AID 743244). Also: potency is read from the fitted curve at half-maximal effect.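 As to max response: % is scaled to controls: 0 for no effect and ±100 for the full control effect; actives lower the fluorescent signal which means gametocytes are killed.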 The conditions noted are these: P. falciparum 3D7 stage III-V gametocytes, alamarBlue, 72 h; max response: stronger effect = lower value. Put shortly: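 Stage III-V P. falciparum 3D7 gametocytes, 20,000 per well, were exposed to compounds for 72 h at 37C, 5% CO2. AlamarBlue was then added for 24 h and viability was read as fluorescence at Ex 525/Em 598 nm.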

A short description of assay [8]: qHTS assay for small molecule antagonists of the retinoid-related orphan receptor gamma (ROR-gamma) signaling pathway - cell viability counter screen (AID 720652; active = well fitted curve in the direction sought with a large enough effect in the repeat runs; an effect the other way counts as inactive or inconclusive;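 also: compound exposure lasted 16 hr before ATP read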; also: potency is read from the fitted curve at half-maximal effect). Put shortly:
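Counter screen in CHO cells carrying TET-inducible ROR-gamma and an ROR response element-luciferase reporter; cells plated 5 hr, compound pinned, doxycycline added, then 16 hr at 37 C. Viability read as intracellular ATP by CellTiter-Glo luminescence.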

The nature of assay [9]: qHTS assay for small molecule agonists of the antioxidant response element (ARE) signaling pathway measured by Nrf2-dependant transcriptional activity - cell viability counter screen (AID 720653; active = well fitted curve in the direction sought with a large enough effect in the repeat runs; an effect the other way counts as inactive or inconclusive; also: % is scaled to controls: 0 for no effect and ±100 for the full control effect). The following applies: ARE-bla HepG2 viability, CellTiter-Glo ATP luminescence, 16 h; max response: stronger effect = lower value. Put shortly:
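ARE-bla HepG2 cells (2,000/well) rested 5 hrs at 37C/5% CO2, then exposed to compounds in DMSO for 16 hrs. Viability was read in the same wells as intracellular ATP by luminescence, 30 min at room temperature after reagent addition.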

A short description of assay [10]: qHTS assay for cell viability of HEK293 cells (AID 743288). Also: nearly all actives have a fitted effect of over 50% in size. Also: potency is read from the fitted curve at half-maximal effect. As to max response: % is scaled to controls: 0 for no effect and ±100 for the full control effect. The conditions noted are these: ATP luminescence (CellTiter-Glo), 18 h; max response: stronger effect = lower value. Summed up: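 The Tox21 protocol used parental HEK293 cells treated for 18 h at 37 C with compounds delivered by pintool; ATP-coupled luminescence after 30 min at room temperature gave viability.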

Assay [11] is described as follows: qHTS assay for cell viability of the p53RE-bla HCT-116 cell line (AID 743292). Also: % is scaled to controls: 0 for no effect and ±100 for the full control effect; nearly all actives have a fitted effect of over 55% in size. Put shortly:
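ATP-based luminescent viability (CellTiter-Glo, 30 min RT) after 16 h compound treatment at 37 C of p53RE-bla HCT-116 cells, seeded at 4,000 cells/well and rested 5 h before dosing.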

A short description of assay [12]: qHTS profiling of the MIPE4 collection as inhibitors of Plasmodium falciparum (3D7) proliferation (AID 743344; call rule not given here;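 also: scaled between DMSO vehicle wells and 0.29 µM artemisinin as full inhibition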). The following applies: P. falciparum 3D7 in erythrocytes, SYBR Green DNA fluorescence, 72 h; at 28.5 µM (top of the series) unless noted. Put shortly:
(§1)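 Erythrocytes infected with P. falciparum (0.3% parasitemia, 2.5% hematocrit) incubated with compounds 72 h at 37 C, 5% CO2. Lysis with saponin/Triton buffer containing SYBR Green I, overnight at room temperature in the dark; DNA fluorescence (485/535 nm) normalised to 0.29 uM artemisinin and DMSO.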

The nature of assay [13]: qHTS profiling of the MIPE4 collection as inhibitors of Plasmodium falciparum (DD2) proliferation (AID 743345; call rule not given here). The following applies: P. falciparum Dd2 in erythrocytes, SYBR Green DNA, 72 h; at 28.5 µM (top of the series) unless noted. Summed up: as §1
The nature of assay [14]: qHTS profiling of the MIPE4 collection as inhibitors of Plasmodium falciparum (DD2) proliferation (Rep 2) (AID 743346; call rule not given here). The conditions noted are these: P. falciparum Dd2 in erythrocytes, SYBR Green DNA, 72 h; at 28.5 µM (top of the series) unless noted. Put shortly:
as §1

Assay [15] in a line: qHTS profiling of the MIPE4 collection as inhibitors of Plasmodium falciparum (HB3) proliferation (AID 743347; call rule not given here;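 also: plate controls were DMSO vehicle wells for no effect and artemisinin wells for full effect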). The following applies: P. falciparum HB3 in erythrocytes, SYBR Green DNA, 72 h; at 28.5 µM (top of the series) unless noted. Put shortly: as §1
Assay [16] in a line: qHTS assay for small molecule agonists of the antioxidant response element (ARE) signaling pathway measured by Nrf2-dependant transcriptional activity (AID 720636; active = well fitted curve in the direction sought with a large enough effect in the repeat runs; an effect the other way counts as inactive or inconclusive; also: % of control where 0% means no effect). Summed up:
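Nrf2-dependent transcription read as ONE-Glo luciferase signal from ARE-luc HepG2 reporter cells after 16 hr compound treatment at 37 C, 5% CO2, in assay medium with 1% dialyzed FBS.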

Chain of Arylsulfatase A (Homo sapiens) (P15289 whole entry, looked up): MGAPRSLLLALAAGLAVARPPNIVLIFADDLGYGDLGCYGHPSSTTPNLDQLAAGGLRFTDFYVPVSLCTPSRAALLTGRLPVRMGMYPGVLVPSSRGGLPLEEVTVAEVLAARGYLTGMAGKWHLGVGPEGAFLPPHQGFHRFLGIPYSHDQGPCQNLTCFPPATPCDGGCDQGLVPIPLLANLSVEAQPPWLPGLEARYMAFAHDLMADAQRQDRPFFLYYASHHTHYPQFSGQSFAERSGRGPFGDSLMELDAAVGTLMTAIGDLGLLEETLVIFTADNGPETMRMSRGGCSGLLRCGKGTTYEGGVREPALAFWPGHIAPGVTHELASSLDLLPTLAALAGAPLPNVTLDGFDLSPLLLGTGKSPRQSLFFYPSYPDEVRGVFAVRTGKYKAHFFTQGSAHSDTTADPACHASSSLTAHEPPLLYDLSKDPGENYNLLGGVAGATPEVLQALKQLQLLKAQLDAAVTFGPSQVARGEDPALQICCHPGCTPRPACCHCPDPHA
T1 sequence (P35557 whole entry, looked up): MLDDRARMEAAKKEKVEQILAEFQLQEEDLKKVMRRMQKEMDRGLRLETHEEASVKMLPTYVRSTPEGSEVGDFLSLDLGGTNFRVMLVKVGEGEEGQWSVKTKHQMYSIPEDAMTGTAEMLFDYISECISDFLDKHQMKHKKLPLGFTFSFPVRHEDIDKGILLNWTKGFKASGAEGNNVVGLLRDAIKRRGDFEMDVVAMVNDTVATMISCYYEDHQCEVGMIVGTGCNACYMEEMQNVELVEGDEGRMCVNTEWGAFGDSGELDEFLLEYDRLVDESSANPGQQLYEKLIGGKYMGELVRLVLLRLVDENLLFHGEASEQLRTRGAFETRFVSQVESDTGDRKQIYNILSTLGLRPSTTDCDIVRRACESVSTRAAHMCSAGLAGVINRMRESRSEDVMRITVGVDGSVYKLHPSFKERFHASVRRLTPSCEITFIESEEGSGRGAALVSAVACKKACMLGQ
T1 sequence (Q14397 whole entry, looked up): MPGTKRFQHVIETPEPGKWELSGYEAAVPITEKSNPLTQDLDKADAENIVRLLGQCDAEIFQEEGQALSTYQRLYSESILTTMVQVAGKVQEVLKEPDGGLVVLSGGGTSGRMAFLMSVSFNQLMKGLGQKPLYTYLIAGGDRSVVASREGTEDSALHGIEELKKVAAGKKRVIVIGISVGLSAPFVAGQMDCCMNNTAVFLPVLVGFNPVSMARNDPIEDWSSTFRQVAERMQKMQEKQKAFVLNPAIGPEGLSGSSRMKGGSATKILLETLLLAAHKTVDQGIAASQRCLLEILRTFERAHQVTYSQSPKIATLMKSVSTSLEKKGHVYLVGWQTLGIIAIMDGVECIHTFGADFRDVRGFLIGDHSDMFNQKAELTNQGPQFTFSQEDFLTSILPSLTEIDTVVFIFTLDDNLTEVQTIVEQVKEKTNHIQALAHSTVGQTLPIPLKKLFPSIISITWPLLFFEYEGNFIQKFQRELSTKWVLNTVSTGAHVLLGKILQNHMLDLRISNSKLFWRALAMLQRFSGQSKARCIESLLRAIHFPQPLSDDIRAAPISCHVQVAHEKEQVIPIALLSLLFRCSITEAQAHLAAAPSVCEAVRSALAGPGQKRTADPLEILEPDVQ

`CN1C[C@H](CNC(=O)OCc2ccccc2)C[C@@H]2c3cccc4c3c(cn4C)C[C@H]21`: in [1], the Potency result was “inactive”. The compound was called inactive in assay [2], in assay [3], in assay [4], in assay [5] and in assay [6]. In assay [7], the max response is -4.3% (inactive).

For `N[C@@H](Cc1ccc(N(CCCl)CCCl)cc1)C(=O)O`, the Potency is 21.1 µM (active) in [8] and 50.1 µM (active) in assay [10]. Further, the max response in assay [9] is -3.2% (inactive) and -6.56% (inactive); in assay [7], 7.49% (inactive). Also, the Potency result in [11] was “inactive”. The parasite growth, % of DMSO control in assay [12] was found to be 47.5%. In assay [13], this compound showed a parasite growth remaining, % of DMSO control (lower = more inhibition) of 21.4%. This compound also returned a parasite growth, % of control (lower = inhibition) in [14] of 31.9%. This compound came in with a growth, % of control in assay [15] of 57.1%.

Turning to `Fc1ccc(C(OCCN2CCN(CCCc3ccccc3)CC2)c2ccc(F)cc2)cc1`, the call in assay [2], in assay [3], in [4], in assay [5] and in assay [6] was inactive. This compound registered a parasite growth, % of DMSO control in assay [12] of 5.99%. In addition, the parasite growth remaining, % of DMSO control (lower = more inhibition) in [13] turned out to be 9.78%. The same compound gave a parasite growth, % of control (lower = inhibition) in assay [14] of 10.9%. In addition, the growth, % of control in [15] turned out to be 86.1%.

For the compound `c1ccc2c(c1)Nc1ccccc1S2`, the Potency entry in assay [16], in [8] and in assay [11] was “inactive” each time. Further, the max response in assay [9] is -25.7% (inactive) and -9.49% (inactive); in assay [10], -11.4% (inactive) and -9% (inactive). Also, the Potency in [7] is 22.4 µM (active) and 28.2 µM (active).

For `COc1ccccc1N1CCNCC1`, the Potency result in assay [1] was “inactive”. The result in [2], in [3], in assay [4], in assay [5] and in [6] was inactive. The max response in assay [7] is 13.1% (inactive) and 8.67% (inactive).

With `NCC(CC(=O)O)c1ccc(Cl)cc1` (stereo not given), in assay [1], the Potency entry is “inactive”. In addition, the result in assay [2], in [3], in assay [4], in assay [5] and in [6] was inactive. Further, the max response in assay [7] is 0.281% (inactive) and 9.05% (inactive).

As for `CN(C)CCC=C1c2ccccc2CCc2ccccc21`, in assay [16], the Potency entry was “inactive”. Besides, the max response in assay [9] was -15% (inactive). Also, the Potency in assay [7] is 1.26 µM (active).

As for `c1ccc2c(c1)OCC(C1=NCCN1)O2` (stereo not given), in [1], the Potency entry is “inactive”. For the same compound, the call in [2], in assay [3], in assay [4], in assay [5] and in assay [6] was inactive. Also, the Potency in assay [7] is 6.31 µM (active) and 3.55 µM (active).

Turning to `Clc1ccc(COC(Cn2ccnc2)c2ccc(Cl)cc2Cl)cc1` (stereo not given), the Potency entry in assay [16] was “inactive”. Moreover, the results for the max response in assay [9] and in [10] were -7.45% (inactive) and -21% (inactive), respectively. Besides, the Potency in assay [7] is 10 µM (active).

Regarding `Cc1ncc(CNC(=O)N(CCCl)N=O)c(N)n1`, the result in assay [2], in assay [3], in assay [4], in [5] and in assay [6] was inactive. Also, the max response in assay [7] was -1.52% (inactive) and 11.3% (inactive).
